Out of some 2,400 compounds screened, about 1,100 (46%) were called active. So high a share suggests a set chosen from earlier hits. These entries were drawn from the full list. Unmarked numbers belong to inactive results.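 Rule for the calls: active = inhibition above the run cutoff, the mean inhibition of all test compounds plus 3 SD (cut at about 49% in these data); inactive = the rest.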
target: Trace amine-associated receptor 1 (Homo sapiens) (UniProt Q96RJ0); assay: loss of beta-PEA response after agonist pre-exposure – cell-based, fluorescence, tachyphylaxis, counter-screen for TAAR1 agonist project, confirmation (AID 651951); settings: CHO RD-HGA16 hTAAR1, Fluo-8 calcium, at 3 µM, active compounds read high;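 note: beta-PEA stimulus applied at its EC80; loss of beta-PEA calcium signal after compound pretreatment read as receptor desensitization; 0% = DMSO with beta-PEA at EC80 and 100% = DMSO alone without agonist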
Sequence (Q96RJ0 whole entry, looked up): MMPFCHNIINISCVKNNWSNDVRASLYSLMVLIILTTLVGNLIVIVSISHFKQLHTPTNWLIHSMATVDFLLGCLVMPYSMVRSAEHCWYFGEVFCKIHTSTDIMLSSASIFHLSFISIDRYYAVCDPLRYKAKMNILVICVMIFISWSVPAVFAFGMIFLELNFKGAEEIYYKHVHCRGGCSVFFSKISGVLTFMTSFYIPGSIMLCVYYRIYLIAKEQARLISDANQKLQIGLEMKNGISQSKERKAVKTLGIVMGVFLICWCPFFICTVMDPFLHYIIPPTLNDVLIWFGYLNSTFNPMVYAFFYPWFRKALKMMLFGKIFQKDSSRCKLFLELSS

Row | Compound | inhibition
1 | O=C(Cc1ccc(Cl)cc1)NC(=S)Nc1ccccc1O | 106% (active)
2 | NC(c1ccccc1)c1csc(NC(=O)Nc2cccc(C(F)(F)F)c2)n1 (stereo unspecified) | 50.7% (active)
3 | OC(CNCCc1ccc(Cl)cc1Cl)COc1ccccc1 (stereo unspecified) | 79.2% (active)
4 | COc1cc(OC)cc(C(=O)N[C@H](C(=O)OCC(=O)NC(C)c2ccccc2)C(C)C)c1 (stereo partly specified) | 12.6%
5 | O=Cc1c(NCCc2cccc(F)c2)c2ccccc2[nH]c1=O | 36.8%
6 | O=C1CCCC(O)=C1C=NCCc1ccccc1 | 32.1%
7 | NC(=O)C1=C[C@H](c2csc3ccccc23)C[C@H](OCc2ccc(CO)cc2)O1 | 50.8% (active)
8 | Cc1ccccc1NC(=S)NC(=O)Cc1ccc(Cl)cc1 | 81.5% (active)
9 | COc1ccc(Cl)cc1C(=O)NNC(=S)NC(=O)/C=C/c1ccco1 | 67.7% (active)
10 | c1ccc(C2CNCc3c2ccc2ccccc32)cc1 (stereo unspecified) | 95.2% (active)
11 | Cn1c(=O)c(=O)n(C)c2cc(S(=O)(=O)NCCc3ccccc3)ccc21 | 73.1% (active)
12 | CCCCCC(=O)NC(=S)NNC(=O)c1ccc([N+](=O)[O-])cc1 | 61% (active)
13 | Nc1nonc1-n1nnc(C(=O)N/N=C/c2ccc(Cl)cc2)c1-c1ccc2c(c1)OCO2 | 37.8%
14 | CCCCCc1c(Cc2ccccc2)ncn1CCc1ccccc1OC | 88.8% (active)
15 | CCCOc1ccc(-c2c(C(=O)N/N=C/c3ccco3)nnn2-c2nonc2N)cc1 | 13.2%
16 | CCOC(=O)Cc1csc(NC(=O)Nc2ccccc2)n1 | 28.9%
17 | Cc1cc2nc3c(=O)[nH]c(=O)nc-3n(C[C@H](O)[C@H](O)[C@H](O)CO)c2cc1C | 53.2% (active)
18 | O=C1C=C(c2ccc(Cl)cc2)C(=O)N1Nc1ccccc1 | 72.8% (active)
19 | O=C(/C=C/[C@H]1O[C@@H](n2cnc3c(NC(=O)c4ccccc4)ncnc32)[C@H](O)[C@@H]1O)NCc1ccccc1 | -5.17%
20 | O=C(NNC(=S)NC(=O)c1cn(-c2ccccc2)nc1-c1ccccc1)c1ccncc1 | 79.3% (active)
21 | Cc1ccccc1-c1nc(CS(=O)(=O)CC(=O)N2CCc3ccccc3C2)c(C)o1 | 25.5%

Row | Compound | inhibition
22 | COCCCn1c(Cc2csc(Nc3cccc(Cl)c3)n2)nnc1SCC(=O)OC1CCCCC1 | -2.24%
23 | CC(Oc1ccc2ccccc2c1)C(=O)NNC(=S)NC(=O)c1ccco1 (stereo unspecified) | 70.9% (active)
24 | Cc1ccc(O)c(NC(=S)NC(=O)COc2ccc(Br)cc2)c1 | 104% (active)
25 | Cc1ccn2c(=O)c(C(=O)NCCC3=CCCCC3)c(O)nc2c1 | 65.7% (active)
26 | COc1ccc(OC)c(NC(=S)N2CCc3ccccc3C2)c1 | 40.2%
27 | COC(=O)c1[nH]c2cccc(C)c2c1NC(=O)CN1CCCc2ccccc21 | 35.7%
28 | O=C1CCCN2N=C(SCC(=O)Nc3ccc(Br)cc3)SC2=N1 | 36.4%
29 | COc1cccc(-c2cnc(OC(C)(C)C)nc2OC(C)(C)C)c1 | 3.93%
30 | NC(Cc1ccccc1)c1csc(Nc2cc(Oc3ccccc3)ncn2)n1 (stereo unspecified) | 65.7% (active)
31 | c1ccc2c(c1)C(=NC1CCCCC1)NC2=NC1CCCCC1 | 42.2%
32 | CCCCCCCCCCOC(=O)Cn1c(COc2ccc(C)cc2)[n+](C)c2ccccc21 | 102% (active)
33 | CCC(C(=O)Nc1ccc(C(C)C)cc1)c1ccccc1 (stereo unspecified) | 103% (active)
34 | O=C(Nc1ccc(F)cc1)Nc1nnc([C@H]2C[C@H](O)[C@@H](CO)O2)s1 | 25.5%
35 | Cc1cc(=O)oc2c(C)c(OCC(=O)NCCN3CCOCC3)ccc12 | 2.28%
36 | O=C(Nc1ccccc1)Nc1nnc(COc2ccccc2F)s1 | 72.4% (active)
37 | Nc1cc(OC(=O)c2ccccc2Br)nn1S(=O)(=O)c1ccccc1 | 11.7%
38 | NC[C@H](Cc1ccccc1)NCCc1cc(C(F)(F)F)cc(C(F)(F)F)c1 | 12.9%
39 | COc1ccc(NC(=O)C(=O)NCC(c2ccco2)N2CCc3ccccc3C2)cc1 (stereo unspecified) | -6.26%
40 | N#Cc1ccc(OCCCN2CCC(C(O)(c3ccccc3)c3ccccc3)CC2)c(F)c1 | 23.9%
41 | CCCC1CCC(=NNC(=S)NCCc2ccccc2)CC1 (stereo unspecified) | 51.7% (active)
42 | Nc1c(NCCc2ccccc2)c2ccccc2oc1=O | 53.6% (active)

Row | Compound | inhibition
43 | COc1ccc2c(c1)OC(O)(C(F)(F)C(F)F)CC2=O (stereo unspecified) | 11.2%
44 | CCCc1ccc(OCC(=O)NNC(=S)NC(=O)c2ccco2)cc1 | 71.9% (active)
45 | O=C(Nc1cccc(NC(=O)c2ccc(Br)cc2)c1)c1ccccc1 | -9.63%
46 | CN(C)CCCN(C(=O)c1ccc(S(=O)(=O)N2CCCc3ccccc32)cc1)c1nc2ccc(F)cc2s1 | 53.1% (active)
47 | O=C(Nc1ccc(Cl)cc1)N1CCc2[nH]c3ccccc3c2C1 | 12.4%
48 | Cc1ccc(Cl)cc1N1CCN(C(=O)c2cccc3c(=O)c(C)c(-c4ccccc4)oc23)CC1 | 80.9% (active)
49 | Cc1onc(-c2ccccc2)c1C(=O)NNC(=S)NC(=O)c1ccc(F)cc1 | 65.3% (active)
50 | O=c1cnnc(Nc2ccccc2)[nH]1 | 60.1% (active)
51 | CCCc1cc(C(=O)Nc2ccc(C(=O)OC)cc2)cs1 | 11%
52 | CCOc1ccc(Br)cc1CSC(=N)N | 67% (active)
53 | CCCCc1c(-c2ccc(Br)cc2)ncn1CCc1ccccc1OC | 49.3% (active)
54 | S=C(Nc1ccc(Br)cc1)NC1CCN(Cc2ccccc2)CC1 | 48.3%
55 | c1ccc(-c2csc(N3CCc4ccccc4C3)n2)cc1 | 15.3%
56 | CCc1c(-c2ccccc2OC)ncn1CCc1ccccc1OC | 39.8%
57 | O=C(N[C@H](C(=O)N1CCC[C@H]1C(=O)NCCc1ccccc1Cl)c1ccccc1)c1ccccc1 | 85.5% (active)
58 | COc1cccc(N(CC(=O)N2CCc3ccccc3C2)S(C)(=O)=O)c1 | 15.3%
59 | COc1ccc(OC)c(C(c2nnnn2C(C)(C)C)N2CCc3ccccc3C2)c1 (stereo unspecified) | 17.8%
60 | CCCCc1c(-c2ccc(Cl)cc2)ncn1CCc1ccccc1OC | 83.4% (active)
61 | CN(C)CCCN(C(=O)c1ccc(S(=O)(=O)N2CCCCCC2)cc1)c1nc2ccc(Br)cc2s1 | 41.1%

From PubChem BioAssay AID651951 (The Scripps Research Institute Molecular Screening Center, 2012)
